Our source for the gametocyte viability values is the supplement of paper PMC12297408.

Values without a mark were called inactive.

The subject of the assay is Plasmodium falciparum NF54/iGP1_RE9H ulg8 stage V gametocytes. As to the kind of experiment: gametocyte viability (luciferase signal relative to DMSO control) (% of DMSO control); higher = less gametocytocidal activity, active = 50 or less. The following applies: exposure time: 72 h. Put shortly: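 NF54/iGP1_RE9Hulg8 stage V gametocytes (day 12; ~2.5% gametocytemia, 3% hematocrit) were incubated with compounds at 10 µM or 1 µM final, in one well each, for 72 h at 37 °C in medium with 0.5% Albumax II. Luminescence after D-luciferin addition was read on an IVIS Lumina II. Viability refers to the mean of plate DMSO vehicle wells.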

For `Nc1nc(N)c2nc(-c3cccc(O)c3)c(-c3cccc(O)c3)nc2n1`, the gametocyte viability reads like this: (concentration: 1 µM) 110; (concentration: 10 µM) 109.

With `C=CC(=O)Nc1cccc(Sc2nc(Nc3ccc(N4CCN(C)CC4)cc3)ncc2Cl)c1`, the gametocyte viability is 87.2 (concentration: 1 µM) and 72.7 (concentration: 10 µM).

Consider `COC(=O)/C=C/c1cc(O)ccc1O` [Erbstatin analog], for which the gametocyte viability by setting is: (concentration: 1 µM) 97.8; (concentration: 10 µM) 99.1.

In the case of `C[C@@H](Oc1cc(-n2cnc3ccc(CN4CCN(C)CC4)cc32)sc1C(N)=O)c1ccccc1C(F)(F)F`, the gametocyte viability (concentration: 1 µM) is 103 and the gametocyte viability (concentration: 10 µM) was 81.6.

In the case of `O=S(=O)(c1cccc2cnccc12)N1CCCNCC1`, the gametocyte viability is, setting by setting: (concentration: 1 µM) 101; (concentration: 10 µM) 110.

For the compound `CC(C)c1cc(/C=C(\C#N)C(=O)NCCCc2ccccc2)cc(C(C)C)c1O`, the gametocyte viability was 99.4 (concentration: 1 µM) and 97.2 (concentration: 10 µM).

`N#CCNC(=O)c1ccc(-c2ccnc(Nc3ccc(N4CCOCC4)cc3)n2)cc1`: the gametocyte viability was 98.5 (concentration: 1 µM) and 97.1 (concentration: 10 µM).

Consider `CO[C@H]1C[C@@H]2CC[C@@H](C)[C@@](O)(O2)C(=O)C(=O)N2CCCC[C@H]2C(=O)O[C@H]([C@H](C)C[C@@H]2CC[C@@H](OP(C)(C)=O)[C@H](OC)C2)CC(=O)[C@H](C)/C=C(\C)[C@@H](O)[C@@H](OC)C(=O)[C@H](C)C[C@H](C)/C=C/C=C/C=C/1C` [Deforolimus (Ridaforolimus)], for which the gametocyte viability was 90.2 (concentration: 1 µM) and 86.2 (concentration: 10 µM).

With `O=S(=O)(NCCNC/C=C/c1ccc(Br)cc1)c1cccc2cnccc12`, the gametocyte viability is, setting by setting: (concentration: 1 µM) 99; (concentration: 10 µM) 93.1.

As to `Cc1nc(Nc2ncc(C(=O)Nc3c(C)cccc3Cl)s2)cc(N2CCN(CCO)CC2)n1`, the gametocyte viability by setting is: (concentration: 1 µM) 95.3; (concentration: 10 µM) 87.3.

On to `Nc1ncnc2c1c(-c1cccc(OCc3ccccc3)c1)cn2C1CC(CN2CCCC2)C1` (stereo not drawn), for which the gametocyte viability was 94.4 (concentration: 1 µM) and 84 (concentration: 10 µM).

As to `Cc1cc(C(C)Nc2ccccc2)c2nc(N3CCOCC3)cc(=O)n2c1` (stereo not drawn), the gametocyte viability by setting is: (concentration: 1 µM) 90.1; (concentration: 10 µM) 89.

`O=C(NC1CCNCC1)c1n[nH]cc1NC(=O)c1c(Cl)cccc1Cl`: the gametocyte viability is, setting by setting: (concentration: 1 µM) 99.2; (concentration: 10 µM) 69.7.

`O=C(O)c1cc(N(Cc2ccccc2O)Cc2cc(O)ccc2O)ccc1O` [Lavendustin A]: the gametocyte viability by setting is: (concentration: 1 µM) 98.5; (concentration: 10 µM) 99.4.

Consider `Cc1cc(Nc2cc(N3CCN(C)CC3)nc(/C=C/c3ccccc3)n2)n[nH]1`, for which the gametocyte viability is 90.7 (concentration: 1 µM) and 71.4 (concentration: 10 µM).

For the compound `O=C1NC(=O)/C(=C\c2ccc3nccnc3c2)S1`, the gametocyte viability was 94.4 (concentration: 1 µM) and 101 (concentration: 10 µM).

On to `Cc1ccc(-c2nn(C(C)(C)C)c3ncnc(N)c23)cc1`, for which the gametocyte viability reads like this: (concentration: 1 µM) 103; (concentration: 10 µM) 105.

Turning to `c1ccc2c(-c3cnn4cc(-c5ccc(N6CCNCC6)cc5)cnc34)ccnc2c1`, the gametocyte viability by setting is: (concentration: 1 µM) 106; (concentration: 10 µM) 73.3.

As for `COc1cc(Nc2ncc(F)c(Nc3ccc4c(n3)NC(=O)C(C)(C)O4)n2)cc(OC)c1OC` [R406(free base)], the gametocyte viability by setting is: (concentration: 1 µM) 96.3; (concentration: 10 µM) 103.
